Laboratory results as given in PubChem BioAssay AID743320 (Broad Institute, 2014).
Results with a measured potency or affinity are listed apart.

Target: Endoplasmic reticulum aminopeptidase 2 (Homo sapiens) (UniProt Q6P179)
Experiment: ERAP2 aminopeptidase inhibitors, dose response, selectivity assay for selective ERAP1 modulator project, biochemical, fluorescence plate reader, cherry-picked, set 2 (AID 743320)
Settings: recombinant ERAP2, Arg-AMC fluorescence, 1 h; series mostly up to 11 µM; activity change, negative = inhibition: at the top concentration;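 active = signal drop whose fitted half-maximal potency is at most twice the top valid dose tested; inconclusive = flat curve inhibiting 30 to 70 percent, or a poor fit; inactive = the rest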

Chain of Endoplasmic reticulum aminopeptidase 2 (Homo sapiens) (Q6P179 whole entry, looked up): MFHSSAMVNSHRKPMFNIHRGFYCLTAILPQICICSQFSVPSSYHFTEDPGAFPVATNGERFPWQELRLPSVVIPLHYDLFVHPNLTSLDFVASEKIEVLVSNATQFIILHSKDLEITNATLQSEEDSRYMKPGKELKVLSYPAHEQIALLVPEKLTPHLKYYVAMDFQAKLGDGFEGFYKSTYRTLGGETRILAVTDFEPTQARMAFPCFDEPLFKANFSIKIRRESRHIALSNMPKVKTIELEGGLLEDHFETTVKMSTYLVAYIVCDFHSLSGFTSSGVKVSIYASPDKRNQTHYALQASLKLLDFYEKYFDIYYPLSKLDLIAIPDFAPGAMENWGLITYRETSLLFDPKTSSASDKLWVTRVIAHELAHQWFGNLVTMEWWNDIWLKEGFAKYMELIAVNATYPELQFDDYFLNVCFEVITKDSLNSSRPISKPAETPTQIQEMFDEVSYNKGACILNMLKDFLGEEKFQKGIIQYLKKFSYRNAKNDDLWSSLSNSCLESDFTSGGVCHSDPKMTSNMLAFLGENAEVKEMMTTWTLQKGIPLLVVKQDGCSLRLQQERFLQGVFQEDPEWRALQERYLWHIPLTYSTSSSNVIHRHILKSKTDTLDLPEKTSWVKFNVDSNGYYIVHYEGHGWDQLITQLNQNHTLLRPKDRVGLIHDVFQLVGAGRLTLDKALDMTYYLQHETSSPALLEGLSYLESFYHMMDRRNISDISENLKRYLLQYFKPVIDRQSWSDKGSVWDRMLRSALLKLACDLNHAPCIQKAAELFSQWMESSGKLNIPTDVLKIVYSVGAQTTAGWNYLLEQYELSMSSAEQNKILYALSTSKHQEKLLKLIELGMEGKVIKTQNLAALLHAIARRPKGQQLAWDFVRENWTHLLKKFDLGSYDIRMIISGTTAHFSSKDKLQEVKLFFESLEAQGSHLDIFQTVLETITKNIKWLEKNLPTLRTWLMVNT

Activity change, negative = inhibition, inactive:
CCC(=O)N(C)C[C@H]1Oc2ncc(C#Cc3ccncc3)cc2C(=O)N([C@H](C)CO)C[C@H]1C -5.99%
Cc1ccccc1-c1ccc2c(c1)O[C@@H](CN(C)Cc1ccc(C(=O)O)cc1)[C@@H](C)CN([C@@H](C)CO)S2(=O)=O 0.523%
Cc1cc(=O)oc2c(CN3CCN(C)CC3)c(O)c(Cl)cc12 12%
Cc1ccccc1-c1ccc2c(c1)O[C@@H](CN(C)Cc1ccc(C(=O)O)cc1)[C@@H](C)CN([C@H](C)CO)S2(=O)=O 8.67%
C[C@H](CO)N1C[C@H](C)[C@H](CN(C)Cc2ccncc2)Oc2c(NC(=O)Nc3ccc(C(F)(F)F)cc3)cccc2C1=O 4.68%
CCCCc1cc(=O)oc2cc(O)ccc12 498%
COc1ccc(CN(C)C[C@H]2OCCCC[C@@H](C)Oc3ccc(NS(=O)(=O)c4cccs4)cc3C(=O)N([C@@H](C)CO)C[C@H]2C)cc1 2.79%
COCCCn1c(C(=O)N2CCOCC2)cc2c(=O)n3ccccc3nc21 370%
C[C@H]1CN([C@@H](C)CO)C(=O)c2cccc(NC(=O)Nc3ccc4c(c3)OCO4)c2O[C@@H]1CN(C)CC1CC1 12.8%
C[C@@H]1CCCCO[C@H](CN(C)Cc2ccc(C(=O)O)cc2)[C@H](C)CN([C@@H](C)CO)C(=O)c2cc(NC(=O)Nc3ccc(C(F)(F)F)cc3)ccc2O1 11.3%
Cc1noc(C)c1S(=O)(=O)Nc1ccc2c(c1)C(=O)N([C@H](C)CO)C[C@@H](C)[C@@H](CN(C)CC1CCCCC1)OCCCC[C@@H](C)O2 1.44%
COc1ccc2c3c([nH]c2c1)[C@H](CO)N(Cc1cc(F)ccc1F)CC31CN(C)C1 11.2%
